How the values were obtained:
Assay in all cases: DAPPL (digital affinity profiling via proximity ligation, sequencing); 10 mM Tris-HCl pH 7.5, 50 mM NaCl, 1 mM DTT, 4% glycerol, room temperature, 30 min; GST-TFs on glutathione beads, 16-mer random dsDNA library, 0.1% formaldehyde crosslink after washing; high values mean tight binding
HSF1 = HSF1 (Homo sapiens, UniProt Q00613 1-529); conditions: protein: recombinant; tags: N-terminal GST; chain copies: 3; dsDNA, one strand shown
Procedure, shortened: (§1)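 GST fusions of human transcription factors were expressed in yeast and captured with glutathione beads. Once given DNA barcodes and pooled alongside a tag-only sample, they were incubated for 30 min at room temperature with 200 nmole of a random double-stranded 16-mer DNA library in Tris/NaCl/DTT/glycerol buffer, then washed, crosslinked (0.1% formaldehyde), proximity-ligated, PCR-amplified and sequenced on an Illumina NextSeq500. The binding signal of each hexamer is its read frequency for a factor divided by its frequency for the tag-only sample.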

SPIC = biological target: T1, SPIC (Homo sapiens, UniProt Q8N5J4 1-248); conditions: protein: recombinant; tags: N-terminal GST; dsDNA, one strand shown
T1 sequence: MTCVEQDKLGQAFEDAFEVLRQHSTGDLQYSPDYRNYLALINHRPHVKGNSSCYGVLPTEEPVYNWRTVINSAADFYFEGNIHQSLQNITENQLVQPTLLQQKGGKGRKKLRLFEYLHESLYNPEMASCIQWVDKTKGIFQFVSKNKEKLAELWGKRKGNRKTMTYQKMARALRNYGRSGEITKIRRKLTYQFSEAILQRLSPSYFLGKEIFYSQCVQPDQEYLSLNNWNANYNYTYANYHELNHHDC
Procedure, shortened: as §1

CRX = CRX (Homo sapiens, UniProt O43186 1-299); conditions: protein: recombinant; tags: N-terminal GST; dsDNA, one strand shown
Sequence of CRX (O43186 whole entry): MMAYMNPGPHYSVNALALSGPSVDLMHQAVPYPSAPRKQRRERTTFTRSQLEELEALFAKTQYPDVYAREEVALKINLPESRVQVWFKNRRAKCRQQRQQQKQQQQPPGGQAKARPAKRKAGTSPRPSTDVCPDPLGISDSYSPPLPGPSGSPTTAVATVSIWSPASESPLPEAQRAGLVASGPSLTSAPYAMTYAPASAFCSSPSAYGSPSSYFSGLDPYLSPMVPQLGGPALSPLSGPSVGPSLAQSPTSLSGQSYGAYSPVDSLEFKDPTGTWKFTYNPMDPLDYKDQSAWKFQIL
Procedure, shortened: as §1

ELK3 = biological target: T2, ELK3 (Homo sapiens, UniProt P41970 1-407); conditions: protein: recombinant; tags: N-terminal GST; dsDNA, one strand shown
T2 sequence: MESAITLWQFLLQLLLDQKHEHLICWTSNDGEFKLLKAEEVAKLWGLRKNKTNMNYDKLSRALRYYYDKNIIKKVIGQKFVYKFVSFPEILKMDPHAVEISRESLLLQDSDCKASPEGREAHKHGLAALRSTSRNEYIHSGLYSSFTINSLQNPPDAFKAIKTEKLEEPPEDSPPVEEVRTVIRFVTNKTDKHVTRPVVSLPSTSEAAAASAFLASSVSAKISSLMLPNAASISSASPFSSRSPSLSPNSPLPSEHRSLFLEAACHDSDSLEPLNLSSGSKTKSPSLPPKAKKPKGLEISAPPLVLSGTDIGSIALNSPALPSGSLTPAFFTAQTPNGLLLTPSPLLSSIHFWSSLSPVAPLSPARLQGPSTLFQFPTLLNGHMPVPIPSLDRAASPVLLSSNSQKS
Procedure, shortened: as §1

ELK4 = biological target: T3, ELK4 (Homo sapiens, UniProt P28324-2 1-405); conditions: protein: recombinant; tags: N-terminal GST; dsDNA, one strand shown
T3 sequence: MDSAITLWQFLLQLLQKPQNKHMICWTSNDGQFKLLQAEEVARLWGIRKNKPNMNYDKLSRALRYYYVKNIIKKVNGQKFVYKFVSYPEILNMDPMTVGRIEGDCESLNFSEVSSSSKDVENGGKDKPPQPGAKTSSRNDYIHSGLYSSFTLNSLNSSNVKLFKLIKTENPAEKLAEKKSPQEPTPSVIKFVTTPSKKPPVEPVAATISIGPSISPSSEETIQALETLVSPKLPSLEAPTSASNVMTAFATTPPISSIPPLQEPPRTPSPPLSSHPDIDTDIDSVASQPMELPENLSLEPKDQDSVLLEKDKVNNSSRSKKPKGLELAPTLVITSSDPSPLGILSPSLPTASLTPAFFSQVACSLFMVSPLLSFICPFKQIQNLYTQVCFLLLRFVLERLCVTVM
Procedure, shortened: as §1

ELF5 = biological target: T4, ELF5 (Homo sapiens, UniProt Q9UKW6-2 1-255); conditions: protein: recombinant; tags: N-terminal GST; dsDNA, one strand shown
T4 sequence: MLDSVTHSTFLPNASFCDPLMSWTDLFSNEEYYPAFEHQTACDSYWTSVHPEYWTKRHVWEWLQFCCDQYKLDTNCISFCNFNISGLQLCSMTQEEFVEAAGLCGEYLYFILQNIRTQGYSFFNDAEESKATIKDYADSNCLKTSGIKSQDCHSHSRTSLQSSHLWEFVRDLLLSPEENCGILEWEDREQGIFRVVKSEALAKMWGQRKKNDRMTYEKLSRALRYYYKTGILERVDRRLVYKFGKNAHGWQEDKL
Procedure, shortened: as §1

ELF4 = ELF4 (Homo sapiens, UniProt Q99607 1-663); conditions: protein: recombinant; tags: N-terminal GST; dsDNA, one strand shown
Sequence of ELF4 (Q99607 whole entry): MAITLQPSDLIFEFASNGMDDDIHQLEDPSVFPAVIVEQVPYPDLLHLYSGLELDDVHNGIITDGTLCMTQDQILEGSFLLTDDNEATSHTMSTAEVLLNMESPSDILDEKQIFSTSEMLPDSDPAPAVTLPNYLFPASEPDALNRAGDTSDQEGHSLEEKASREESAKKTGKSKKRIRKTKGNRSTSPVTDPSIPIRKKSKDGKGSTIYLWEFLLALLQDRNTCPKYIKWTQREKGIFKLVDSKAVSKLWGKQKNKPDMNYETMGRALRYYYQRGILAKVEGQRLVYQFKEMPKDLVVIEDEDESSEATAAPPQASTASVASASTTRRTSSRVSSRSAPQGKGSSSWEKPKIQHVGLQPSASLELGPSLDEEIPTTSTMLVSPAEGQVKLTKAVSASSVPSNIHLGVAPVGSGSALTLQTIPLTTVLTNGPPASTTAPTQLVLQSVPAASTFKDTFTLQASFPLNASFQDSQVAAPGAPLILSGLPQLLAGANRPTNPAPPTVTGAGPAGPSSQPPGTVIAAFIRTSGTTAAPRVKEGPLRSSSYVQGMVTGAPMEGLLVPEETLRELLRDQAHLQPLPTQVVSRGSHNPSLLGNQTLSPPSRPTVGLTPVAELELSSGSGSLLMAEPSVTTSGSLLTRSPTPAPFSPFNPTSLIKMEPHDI
Procedure, shortened: as §1

ERF = biological target: T5, ERF (Homo sapiens, UniProt P50548 1-548); conditions: protein: recombinant; tags: N-terminal GST; dsDNA, one strand shown
T5 sequence: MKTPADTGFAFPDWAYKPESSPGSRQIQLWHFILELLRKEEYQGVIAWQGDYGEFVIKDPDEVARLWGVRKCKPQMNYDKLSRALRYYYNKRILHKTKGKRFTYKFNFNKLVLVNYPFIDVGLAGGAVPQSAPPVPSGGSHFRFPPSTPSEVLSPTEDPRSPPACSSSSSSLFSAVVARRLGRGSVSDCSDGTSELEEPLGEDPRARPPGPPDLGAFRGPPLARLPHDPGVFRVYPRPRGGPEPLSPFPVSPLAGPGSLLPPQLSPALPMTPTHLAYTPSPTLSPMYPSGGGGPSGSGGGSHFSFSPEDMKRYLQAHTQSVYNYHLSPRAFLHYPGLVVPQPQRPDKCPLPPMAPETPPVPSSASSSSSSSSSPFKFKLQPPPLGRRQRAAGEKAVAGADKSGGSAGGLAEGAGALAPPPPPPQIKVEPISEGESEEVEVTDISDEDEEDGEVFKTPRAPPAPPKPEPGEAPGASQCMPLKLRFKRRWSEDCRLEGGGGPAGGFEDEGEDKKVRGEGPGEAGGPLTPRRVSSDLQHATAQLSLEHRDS
Procedure, shortened: as §1

ETV3L = biological target: T6, ETV3L (Homo sapiens, UniProt Q6ZN32 1-361); conditions: protein: recombinant; tags: N-terminal GST; dsDNA, one strand shown
T6 sequence: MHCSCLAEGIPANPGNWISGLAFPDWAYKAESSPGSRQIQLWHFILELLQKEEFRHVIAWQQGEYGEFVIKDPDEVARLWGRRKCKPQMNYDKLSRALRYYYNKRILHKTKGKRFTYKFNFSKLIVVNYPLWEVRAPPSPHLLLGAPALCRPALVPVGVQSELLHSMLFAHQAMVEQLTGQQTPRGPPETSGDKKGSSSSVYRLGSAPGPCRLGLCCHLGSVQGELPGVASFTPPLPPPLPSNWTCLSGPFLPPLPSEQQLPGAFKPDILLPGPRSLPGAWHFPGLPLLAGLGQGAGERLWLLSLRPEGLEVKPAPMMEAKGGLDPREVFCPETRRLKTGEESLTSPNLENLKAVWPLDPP
Procedure, shortened: as §1

ETV7 = biological target: T7, ETV7 (Homo sapiens, UniProt Q9Y603 1-341); conditions: protein: recombinant; tags: N-terminal GST; dsDNA, one strand shown
T7 sequence: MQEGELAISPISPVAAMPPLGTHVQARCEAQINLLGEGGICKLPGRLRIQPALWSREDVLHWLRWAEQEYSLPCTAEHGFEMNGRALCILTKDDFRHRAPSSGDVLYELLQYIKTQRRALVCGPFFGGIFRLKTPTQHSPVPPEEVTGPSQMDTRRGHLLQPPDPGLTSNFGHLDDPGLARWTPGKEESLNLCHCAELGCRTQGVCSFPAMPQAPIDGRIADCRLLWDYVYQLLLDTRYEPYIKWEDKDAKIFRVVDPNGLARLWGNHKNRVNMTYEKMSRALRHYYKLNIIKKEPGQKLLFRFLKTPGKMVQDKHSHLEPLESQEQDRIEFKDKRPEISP
Procedure, shortened: as §1

ELK1 = biological target: T8, ELK1 (Homo sapiens, UniProt P19419 1-428); conditions: protein: recombinant; tags: N-terminal GST; dsDNA, one strand shown
T8 sequence: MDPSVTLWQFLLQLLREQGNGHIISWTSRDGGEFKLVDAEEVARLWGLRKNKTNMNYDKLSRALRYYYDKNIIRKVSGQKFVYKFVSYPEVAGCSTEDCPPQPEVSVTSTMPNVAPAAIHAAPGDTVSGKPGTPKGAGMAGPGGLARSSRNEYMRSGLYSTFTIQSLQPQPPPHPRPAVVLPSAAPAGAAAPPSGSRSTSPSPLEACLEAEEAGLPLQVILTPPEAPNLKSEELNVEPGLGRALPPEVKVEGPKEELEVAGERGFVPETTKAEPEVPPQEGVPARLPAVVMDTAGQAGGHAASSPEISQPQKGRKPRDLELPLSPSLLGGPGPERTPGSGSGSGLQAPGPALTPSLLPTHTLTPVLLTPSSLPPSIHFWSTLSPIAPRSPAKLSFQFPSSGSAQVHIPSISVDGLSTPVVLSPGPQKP
Procedure, shortened: as §1

GABPA = biological target: T9, GABPA (Homo sapiens, UniProt Q06546 1-454); conditions: protein: recombinant; tags: N-terminal GST; dsDNA, one strand shown
T9 sequence: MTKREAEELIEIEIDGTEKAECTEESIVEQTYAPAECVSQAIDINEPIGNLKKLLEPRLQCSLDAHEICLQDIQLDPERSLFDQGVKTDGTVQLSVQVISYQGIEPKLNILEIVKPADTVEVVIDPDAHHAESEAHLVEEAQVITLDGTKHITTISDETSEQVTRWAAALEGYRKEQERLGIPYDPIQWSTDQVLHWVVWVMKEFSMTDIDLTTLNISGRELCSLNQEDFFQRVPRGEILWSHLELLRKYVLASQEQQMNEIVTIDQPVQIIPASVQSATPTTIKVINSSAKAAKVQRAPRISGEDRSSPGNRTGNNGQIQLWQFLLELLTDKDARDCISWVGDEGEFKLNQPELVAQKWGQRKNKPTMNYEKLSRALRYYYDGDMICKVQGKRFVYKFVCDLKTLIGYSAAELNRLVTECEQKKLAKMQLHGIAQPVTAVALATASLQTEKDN
Procedure, shortened: as §1

ELF1 = ELF1 (Homo sapiens, UniProt P32519 1-619); conditions: protein: recombinant; tags: N-terminal GST; dsDNA, one strand shown
Sequence of ELF1 (P32519 whole entry): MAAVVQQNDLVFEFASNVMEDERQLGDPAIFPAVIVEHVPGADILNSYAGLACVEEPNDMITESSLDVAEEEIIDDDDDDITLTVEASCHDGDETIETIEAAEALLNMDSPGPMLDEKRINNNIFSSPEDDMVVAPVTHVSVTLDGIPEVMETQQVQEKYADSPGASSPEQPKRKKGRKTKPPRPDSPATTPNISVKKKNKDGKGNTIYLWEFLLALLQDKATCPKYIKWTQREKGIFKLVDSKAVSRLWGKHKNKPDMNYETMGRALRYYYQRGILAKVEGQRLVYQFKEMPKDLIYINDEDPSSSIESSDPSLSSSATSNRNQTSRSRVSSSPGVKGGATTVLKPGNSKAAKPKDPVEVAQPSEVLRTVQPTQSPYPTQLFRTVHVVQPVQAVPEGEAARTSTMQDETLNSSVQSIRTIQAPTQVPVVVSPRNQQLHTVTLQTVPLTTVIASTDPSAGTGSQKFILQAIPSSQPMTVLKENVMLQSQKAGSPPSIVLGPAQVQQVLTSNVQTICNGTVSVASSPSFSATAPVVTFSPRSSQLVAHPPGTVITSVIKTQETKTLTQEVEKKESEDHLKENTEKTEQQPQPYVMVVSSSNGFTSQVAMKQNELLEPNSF
Procedure, shortened: as §1

ETV1 = ETV1 (Homo sapiens, UniProt P50549 1-477); conditions: protein: recombinant; tags: N-terminal GST; dsDNA, one strand shown
Sequence of ETV1 (P50549 whole entry): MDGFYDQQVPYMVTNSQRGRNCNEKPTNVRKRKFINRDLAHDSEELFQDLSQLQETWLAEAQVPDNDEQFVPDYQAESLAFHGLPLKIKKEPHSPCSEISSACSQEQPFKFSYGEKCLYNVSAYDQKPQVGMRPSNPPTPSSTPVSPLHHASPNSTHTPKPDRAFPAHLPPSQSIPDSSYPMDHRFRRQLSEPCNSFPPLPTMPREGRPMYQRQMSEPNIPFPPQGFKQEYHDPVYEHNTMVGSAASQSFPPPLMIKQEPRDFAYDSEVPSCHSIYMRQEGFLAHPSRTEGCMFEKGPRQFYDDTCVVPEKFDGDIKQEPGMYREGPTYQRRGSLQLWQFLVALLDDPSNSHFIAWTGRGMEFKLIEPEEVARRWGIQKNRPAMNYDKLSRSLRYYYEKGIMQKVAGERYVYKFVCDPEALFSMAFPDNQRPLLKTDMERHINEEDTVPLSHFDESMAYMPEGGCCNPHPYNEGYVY
Procedure, shortened: as §1

SPDEF = biological target: T10, SPDEF (Homo sapiens, UniProt O95238 1-335); conditions: protein: recombinant; tags: N-terminal GST; dsDNA, one strand shown
T10 sequence: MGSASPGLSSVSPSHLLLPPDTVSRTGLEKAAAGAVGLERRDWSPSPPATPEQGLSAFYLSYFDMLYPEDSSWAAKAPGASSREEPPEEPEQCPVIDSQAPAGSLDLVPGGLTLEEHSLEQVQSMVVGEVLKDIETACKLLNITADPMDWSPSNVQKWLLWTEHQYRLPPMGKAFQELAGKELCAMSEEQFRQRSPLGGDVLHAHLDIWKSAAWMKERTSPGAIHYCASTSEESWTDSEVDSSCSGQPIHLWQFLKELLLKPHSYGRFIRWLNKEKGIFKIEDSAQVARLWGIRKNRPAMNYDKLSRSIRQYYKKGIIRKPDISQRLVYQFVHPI
Procedure, shortened: as §1

ETV3 = biological target: T11, ETV3 (Homo sapiens, UniProt P41162-2 1-143); conditions: protein: recombinant; tags: N-terminal GST; dsDNA, one strand shown
T11 sequence: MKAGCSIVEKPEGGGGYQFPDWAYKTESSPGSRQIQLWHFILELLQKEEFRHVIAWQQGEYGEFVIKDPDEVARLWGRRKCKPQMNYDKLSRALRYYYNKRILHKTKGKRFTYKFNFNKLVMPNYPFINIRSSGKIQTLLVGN
Procedure, shortened: as §1

ETV6 = ETV6 (Homo sapiens, UniProt P41212 1-452); conditions: protein: recombinant; tags: N-terminal GST; dsDNA, one strand shown
Sequence of ETV6 (P41212 whole entry): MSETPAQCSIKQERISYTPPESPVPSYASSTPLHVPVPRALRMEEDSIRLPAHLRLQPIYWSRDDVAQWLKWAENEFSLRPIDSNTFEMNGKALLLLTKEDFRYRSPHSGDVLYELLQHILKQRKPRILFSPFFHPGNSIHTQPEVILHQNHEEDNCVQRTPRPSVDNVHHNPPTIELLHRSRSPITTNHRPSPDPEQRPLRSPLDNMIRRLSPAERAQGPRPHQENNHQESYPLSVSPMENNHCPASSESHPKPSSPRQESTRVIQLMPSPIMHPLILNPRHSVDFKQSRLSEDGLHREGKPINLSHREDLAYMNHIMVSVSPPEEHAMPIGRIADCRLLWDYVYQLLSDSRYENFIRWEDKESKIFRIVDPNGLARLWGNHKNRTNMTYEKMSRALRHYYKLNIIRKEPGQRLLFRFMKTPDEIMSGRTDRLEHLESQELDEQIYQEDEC
Procedure, shortened: as §1

Sequence of HSF1 (Q00613 whole entry, the tested form may be a part): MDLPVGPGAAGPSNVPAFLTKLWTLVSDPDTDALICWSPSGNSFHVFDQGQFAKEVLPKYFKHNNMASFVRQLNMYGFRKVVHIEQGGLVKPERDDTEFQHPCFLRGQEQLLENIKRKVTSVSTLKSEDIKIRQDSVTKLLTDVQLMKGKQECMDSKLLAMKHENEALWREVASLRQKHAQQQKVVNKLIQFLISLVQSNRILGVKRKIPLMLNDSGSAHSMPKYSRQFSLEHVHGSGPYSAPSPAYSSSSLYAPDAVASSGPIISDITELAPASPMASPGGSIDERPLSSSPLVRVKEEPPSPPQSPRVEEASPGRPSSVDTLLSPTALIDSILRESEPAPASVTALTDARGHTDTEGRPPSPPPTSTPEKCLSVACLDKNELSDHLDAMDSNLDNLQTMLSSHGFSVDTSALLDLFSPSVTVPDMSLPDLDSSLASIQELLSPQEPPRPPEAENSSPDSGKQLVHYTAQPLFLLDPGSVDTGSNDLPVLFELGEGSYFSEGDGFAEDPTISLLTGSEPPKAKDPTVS

TTGAGA
binding signal (HSF1): 1.06 fold enrichment (6-mer frequency, TF over GST control) | binding signal (SPIC): 1.02 fold enrichment (6-mer frequency, TF over GST control) | binding signal (CRX): 1.02 fold enrichment (6-mer frequency, TF over GST control)

AGATAT
binding signal (ELK3): 1 fold enrichment (6-mer frequency, TF over GST control) | binding signal (HSF1): 1.1 fold enrichment (6-mer frequency, TF over GST control) | binding signal (ELK4): 1.04 fold enrichment (6-mer frequency, TF over GST control) | binding signal (CRX): 1.06 fold enrichment (6-mer frequency, TF over GST control) | binding signal (ELF5): 1.06 fold enrichment (6-mer frequency, TF over GST control)

ACGAAG
binding signal (HSF1): 1.06 fold enrichment (6-mer frequency, TF over GST control) | binding signal (ELF4): 1.01 fold enrichment (6-mer frequency, TF over GST control) | binding signal (ERF): 1.02 fold enrichment (6-mer frequency, TF over GST control) | binding signal (ETV3L): 1 fold enrichment (6-mer frequency, TF over GST control) | binding signal (ETV7): 1.07 fold enrichment (6-mer frequency, TF over GST control)

GCGATC
binding signal (ELK1): 1.08 fold enrichment (6-mer frequency, TF over GST control) | binding signal (GABPA): 1.01 fold enrichment (6-mer frequency, TF over GST control) | binding signal (ELF1): 1.06 fold enrichment (6-mer frequency, TF over GST control) | binding signal (HSF1): 1.02 fold enrichment (6-mer frequency, TF over GST control) | binding signal (ELK4): 1.13 fold enrichment (6-mer frequency, TF over GST control) | binding signal (CRX): 1.03 fold enrichment (6-mer frequency, TF over GST control) | binding signal (ETV1): 1.03 fold enrichment (6-mer frequency, TF over GST control) | binding signal (ETV3L): 1.03 fold enrichment (6-mer frequency, TF over GST control) | binding signal (SPDEF): 1.04 fold enrichment (6-mer frequency, TF over GST control) | binding signal (ETV3): 1 fold enrichment (6-mer frequency, TF over GST control) | binding signal (ETV6): 1 fold enrichment (6-mer frequency, TF over GST control)

Reference: PMC7862700, “An all-to-all approach to the identification of sequence-specific readers for epigenetic DNA modifications on cytosine”
